# Measurements as given in article PMC12820563, “FoxP3 forms a head-to-head dimer in vivo and stabilizes its multimerization on adjacent microsatellites”.
# In all, about 16,000 sequences were measured (“rpm ratio (pull-down/input)”: median about 0.94, highest 2% from about 1.7 on). The full list was thinned out, with the highest values kept by preference.
# Target: T1, MBP-FoxP1dN (Mus musculus, UniProt P58462 326-579)
# T1 sequence: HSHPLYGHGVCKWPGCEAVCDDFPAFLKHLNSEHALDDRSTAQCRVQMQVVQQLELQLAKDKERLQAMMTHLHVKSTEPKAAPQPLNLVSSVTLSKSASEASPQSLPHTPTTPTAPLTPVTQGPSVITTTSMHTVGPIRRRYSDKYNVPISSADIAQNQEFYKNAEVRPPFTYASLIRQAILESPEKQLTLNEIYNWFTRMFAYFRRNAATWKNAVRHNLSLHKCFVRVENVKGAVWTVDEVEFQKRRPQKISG
# Test: PD-seq (MBP pull-down with sequencing); 20 mM Tris-HCl pH 7.5, 100 mM NaCl, 1.5 mM MgCl2, 0.4 uM protein, 0.1 uM dsDNA library, 30 min, room temperature, amylose pull-down; high values mean tight binding
# Conditions: protein: recombinant; tags: His6-MBP; chain copies: 2; dsDNA, one strand shown
# Method in brief: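 Amylose resin was used to capture complexes formed during 30 min at room temperature in Tris pH 7.5 buffer with NaCl and MgCl2 between 0.4 µM His6-MBP-tagged mouse FoxP3 or FoxP1 fragment lacking the N-terminus, expressed in E. coli, and 0.1 µM Klenow-filled double-stranded degenerate DNA library. After three washes, the DNA was released with proteinase K, barcoded by PCR and sequenced on Illumina. Binding is pooled-replicate reads-per-million enrichment, pull-down over input.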
row,Sequence,binding signal
1,GATGATTGTTCTCCCAGCTGATGAATTTACTATTTCGAGTAAACAAATTTTCCTAATCTTTCTGTTCAAGCGCCATCTAC,1.55 RPM ratio (pull-down/input)
2,GATGATTGTTCTCCCAGCTGATGAATTAGGTGGGTCGAGTAAACAAATTTTCCTAATCTTTCTGTTCAAGCGCCATCTAC,0.78 RPM ratio (pull-down/input)
3,GATGATTGTTCTCCCAGCTGATGAATTATGATATTCGAGTAAACAAATTTTCCTAATCTTTCTGTTCAAGCGCCATCTAC,1.24 RPM ratio (pull-down/input)
4,GATGATTGTTCTCCCAGCTGATGAATTACAGTGTTCGAGTAAACAAATTTTCCTAATCTTTCTGTTCAAGCGCCATCTAC,1.16 RPM ratio (pull-down/input)
5,GATGATTGTTCTCCCAGCTGATGAATTTCACCATTCGAGTAAACAAATTTTCCTAATCTTTCTGTTCAAGCGCCATCTAC,0.883 RPM ratio (pull-down/input)
6,GATGATTGTTCTCCCAGCTGATGAATTGCCGTAATCGAGTAAACAAATTTTCCTAATCTTTCTGTTCAAGCGCCATCTAC,1.39 RPM ratio (pull-down/input)
7,GATGATTGTTCTCCCAGCTGATGAATTCATGTAATCGAGTAAACAAATTTTCCTAATCTTTCTGTTCAAGCGCCATCTAC,1.5 RPM ratio (pull-down/input)
8,GATGATTGTTCTCCCAGCTGATGAATTTCCTATTTCGAGTAAACAAATTTTCCTAATCTTTCTGTTCAAGCGCCATCTAC,0.887 RPM ratio (pull-down/input)
9,GATGATTGTTCTCCCAGCTGATGAATTGGAAGGCTCGAGTAAACAAATTTTCCTAATCTTTCTGTTCAAGCGCCATCTAC,0.76 RPM ratio (pull-down/input)
10,GATGATTGTTCTCCCAGCTGATGAATTCGTTGTATCGAGTAAACAAATTTTCCTAATCTTTCTGTTCAAGCGCCATCTAC,1.3 RPM ratio (pull-down/input)
11,GATGATTGTTCTCCCAGCTGATGAATTTTGTTGCTCGAGTAAACAAATTTTCCTAATCTTTCTGTTCAAGCGCCATCTAC,1.79 RPM ratio (pull-down/input)
12,GATGATTGTTCTCCCAGCTGATGAATTTTCTGTGTCGAGTAAACAAATTTTCCTAATCTTTCTGTTCAAGCGCCATCTAC,0.968 RPM ratio (pull-down/input)
13,GATGATTGTTCTCCCAGCTGATGAATTTATGGGATCGAGTAAACAAATTTTCCTAATCTTTCTGTTCAAGCGCCATCTAC,0.919 RPM ratio (pull-down/input)
14,GATGATTGTTCTCCCAGCTGATGAATTCTTTCAATCGAGTAAACAAATTTTCCTAATCTTTCTGTTCAAGCGCCATCTAC,0.972 RPM ratio (pull-down/input)
15,GATGATTGTTCTCCCAGCTGATGAATTGCTCTTCTCGAGTAAACAAATTTTCCTAATCTTTCTGTTCAAGCGCCATCTAC,0.889 RPM ratio (pull-down/input)
16,GATGATTGTTCTCCCAGCTGATGAATTGATTGTATCGAGTAAACAAATTTTCCTAATCTTTCTGTTCAAGCGCCATCTAC,1.54 RPM ratio (pull-down/input)
17,GATGATTGTTCTCCCAGCTGATGAATTAAGTCCTTCGAGTAAACAAATTTTCCTAATCTTTCTGTTCAAGCGCCATCTAC,0.887 RPM ratio (pull-down/input)

row,Sequence,binding signal
1,GATGATTGTTCTCCCAGCTGATGAATTGCGATAATCGAGTAAACAAATTTTCCTAATCTTTCTGTTCAAGCGCCATCTAC,1.43 RPM ratio (pull-down/input)
2,GATGATTGTTCTCCCAGCTGATGAATTTTCGCGATCGAGTAAACAAATTTTCCTAATCTTTCTGTTCAAGCGCCATCTAC,0.884 RPM ratio (pull-down/input)
3,GATGATTGTTCTCCCAGCTGATGAATTGATAAAATCGAGTAAACAAATTTTCCTAATCTTTCTGTTCAAGCGCCATCTAC,1.14 RPM ratio (pull-down/input)
4,GATGATTGTTCTCCCAGCTGATGAATTTTGTTATTCGAGTAAACAAATTTTCCTAATCTTTCTGTTCAAGCGCCATCTAC,2.37 RPM ratio (pull-down/input)
5,GATGATTGTTCTCCCAGCTGATGAATTATTGTCATCGAGTAAACAAATTTTCCTAATCTTTCTGTTCAAGCGCCATCTAC,1.86 RPM ratio (pull-down/input)
6,GATGATTGTTCTCCCAGCTGATGAATTAGCAGGATCGAGTAAACAAATTTTCCTAATCTTTCTGTTCAAGCGCCATCTAC,0.814 RPM ratio (pull-down/input)
7,GATGATTGTTCTCCCAGCTGATGAATTGTGTTTGTCGAGTAAACAAATTTTCCTAATCTTTCTGTTCAAGCGCCATCTAC,2.8 RPM ratio (pull-down/input)
8,GATGATTGTTCTCCCAGCTGATGAATTAGCATAGTCGAGTAAACAAATTTTCCTAATCTTTCTGTTCAAGCGCCATCTAC,0.88 RPM ratio (pull-down/input)
9,GATGATTGTTCTCCCAGCTGATGAATTGATATTTTCGAGTAAACAAATTTTCCTAATCTTTCTGTTCAAGCGCCATCTAC,2.4 RPM ratio (pull-down/input)
10,GATGATTGTTCTCCCAGCTGATGAATTAATCAACTCGAGTAAACAAATTTTCCTAATCTTTCTGTTCAAGCGCCATCTAC,1.1 RPM ratio (pull-down/input)
11,GATGATTGTTCTCCCAGCTGATGAATTGCAAATATCGAGTAAACAAATTTTCCTAATCTTTCTGTTCAAGCGCCATCTAC,1.85 RPM ratio (pull-down/input)
12,GATGATTGTTCTCCCAGCTGATGAATTAAGAGAATCGAGTAAACAAATTTTCCTAATCTTTCTGTTCAAGCGCCATCTAC,0.949 RPM ratio (pull-down/input)
13,GATGATTGTTCTCCCAGCTGATGAATTGGGGACCTCGAGTAAACAAATTTTCCTAATCTTTCTGTTCAAGCGCCATCTAC,0.742 RPM ratio (pull-down/input)
14,GATGATTGTTCTCCCAGCTGATGAATTTTTTGGGTCGAGTAAACAAATTTTCCTAATCTTTCTGTTCAAGCGCCATCTAC,0.836 RPM ratio (pull-down/input)
15,GATGATTGTTCTCCCAGCTGATGAATTACTGATGTCGAGTAAACAAATTTTCCTAATCTTTCTGTTCAAGCGCCATCTAC,1.37 RPM ratio (pull-down/input)
16,GATGATTGTTCTCCCAGCTGATGAATTTCTTGGGTCGAGTAAACAAATTTTCCTAATCTTTCTGTTCAAGCGCCATCTAC,0.716 RPM ratio (pull-down/input)
